This is a sample that favours compounds with a hit; in the whole collection about 1.8% have one here.
PME-1 inh – PME-1 (human) inhibition; inhibition, % at 5.9 µM; Q9Y570; recombinant PME-1, FP-Rh probe fluorescence polarization; 320,000 tested, 0.53% active;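 active = inhibition above the campaign mean of all compounds plus 3 SD, cut at about 26% in these data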;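 also: competitive labeling of PME-1 active site by serine hydrolase directed probe; 0% = PME-1 with DMSO and 100% = wells lacking PME-1 enzyme; inhibitors block probe labeling so polarization falls and inhibition rises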
PP5 inh – inhibitors of human protein phosphatase 5 (PP5). P53041. purified PP5c, OMFP substrate fluorescence. inhibition, % at 6.7 µM. 320,000 tested, 0.18% active. AID 1987;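 active = inhibition above the campaign's mean inhibition across all tested compounds plus 3 SD, cut at about 9.5% in these data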;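 also: 0% = DMSO only and 100% = 100 µM cantharidin control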
Target sequence (P53041 whole entry, looked up): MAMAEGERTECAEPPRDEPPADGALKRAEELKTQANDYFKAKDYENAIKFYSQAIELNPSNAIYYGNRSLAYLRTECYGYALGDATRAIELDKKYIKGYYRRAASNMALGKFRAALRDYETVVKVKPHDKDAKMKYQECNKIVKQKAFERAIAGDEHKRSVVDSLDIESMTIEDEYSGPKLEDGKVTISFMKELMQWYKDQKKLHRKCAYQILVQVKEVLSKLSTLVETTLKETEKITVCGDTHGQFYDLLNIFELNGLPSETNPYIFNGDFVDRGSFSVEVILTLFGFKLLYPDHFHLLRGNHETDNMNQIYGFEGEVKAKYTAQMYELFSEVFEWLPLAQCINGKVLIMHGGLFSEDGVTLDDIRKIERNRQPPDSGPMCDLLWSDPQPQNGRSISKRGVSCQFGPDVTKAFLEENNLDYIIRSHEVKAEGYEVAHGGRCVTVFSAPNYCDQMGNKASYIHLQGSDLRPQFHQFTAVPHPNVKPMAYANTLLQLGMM
PP1 counter – PP1-alpha (human) inhibition in PP5 counter-screen; P62136; inhibition, % at 6.7 µM; purified PP1alpha, OMFP fluorescence; 320,000 tested, 0.9% active; AID 2235;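 active = inhibition above the mean inhibition of all tested compounds plus 3 SD, computed separately for each screening campaign, cut at about 15% in these data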
LYPLA1 counter – blocks human lysophospholipase 1, a PME1 counter-screen | AID 2174 | 320,000 tested, 0.16% active | inhibition, % at 5.9 µM | O75608 | recombinant LYPLA1, FP-Rh probe fluorescence polarization;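 active = inhibition above the mean of all tested compounds plus 3 SD, set per campaign, cut at about 14% in these data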;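 also: inhibitors block serine hydrolase probe labeling of LYPLA1 so polarization falls; 0% = enzyme with DMSO and 100% = wells lacking LYPLA1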
Fam108B inh – blocks mouse Fam108B hydrolase in RBBP9 counter-screen. AID 1947. recombinant Fam108B, FP-Rh probe fluorescence polarization. inhibition, % at 9.51 µM. 300,000 tested, 0.33% active;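 active = inhibition above the screen mean inhibition plus 3 SD, computed separately per campaign, cut at about 18% in these data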;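 also: inhibitors lower polarization as less probe binds the enzyme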
LYPLA2 counter – counter-screen for PME1 inhibitors: inhibitors of human LYPLA2 | inhibition, % at 5.9 µM | O95372 | 320,000 tested, 0.38% active | AID 2177 | recombinant LYPLA2, FP-Rh probe fluorescence polarization;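 active = inhibition above the screen-wide mean plus 3 SD, limit set per campaign, cut at about 26% in these data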;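 also: 0% = LYPLA2 with DMSO and 100% = wells lacking LYPLA2 enzyme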
PP1 inh confirm – human PP1 phosphatase inhibition, confirmation | 1,900 tested, 52% active | shares compounds with PP1 counter | AID 2358 | inhibition, % at 6.7 µM | purified PP1alpha, OMFP substrate fluorescence;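 active = mean PP1 inhibition above a set limit taken from the earlier primary screen, cut at about 15% in these data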
PP5 inh counter – PP5 phosphatase inhibition, counter-screen for PP1 inhibitors | purified PP5c, OMFP fluorescence | 1,900 tested, 4% active | AID 2360 | inhibition, % at 6.7 µM | shares compounds with PP1 counter;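 active = mean PP5 inhibition over triplicate wells above about 9.5% taken from the earlier PP1 screen, limit read from the data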
Numbers without * were called inactive.

Screening COc1ccc(C(=O)NCc2cnn(C)c2C)cc1OC1CCN(C(C)C)CC1 returned PME-1 inh 3, PP5 inh 0, PP1 counter -3, LYPLA1 counter 0, Fam108B inh 3 and LYPLA2 counter 0.
Screening CCOc1ccc(NC(=O)CN(C)C(=O)Cn2c(=O)oc3ccccc32)cc1OCC returned PME-1 inh 3, PP5 inh -2, PP1 counter 41*, LYPLA1 counter 0, Fam108B inh 3, LYPLA2 counter 0, PP1 inh confirm -4 and PP5 inh counter -6.
`CC(C(=O)Nc1nccs1)N1C(=O)c2ccccc2S1(=O)=O` (stereo unspecified) gave PME-1 inh 4, PP5 inh 0, PP1 counter -3, LYPLA1 counter 0, Fam108B inh 0 and LYPLA2 counter -2.
COc1cccc(-c2nnc(NC(=O)c3ccc(Cl)s3)o2)c1 was read as PME-1 inh -5, PP5 inh -1, PP1 counter 22*, LYPLA1 counter 4, Fam108B inh -3, LYPLA2 counter 4, PP1 inh confirm 25* and PP5 inh counter -5.
For c1ccc2c(C3CCO3)cccc2c1 (stereo unspecified) the results were PME-1 inh 3, PP5 inh 1, PP1 counter 2, LYPLA1 counter -3 and LYPLA2 counter -4.
`Nc1cc(=O)[nH]c2nnc(SCC(=O)Nc3cccc4ccccc34)n12` gave PME-1 inh 4, PP5 inh 1, PP1 counter 4, LYPLA1 counter 4, Fam108B inh 4 and LYPLA2 counter 6.
`Cc1ccc(C)c(N(C(=O)c2csnn2)C(C(=O)NC2CCCCC2)c2ccccn2)c1` (stereo unspecified) gave PME-1 inh -1, PP5 inh 0, PP1 counter -2, LYPLA1 counter 0, Fam108B inh -4 and LYPLA2 counter -8.
`CC(/C=N/NC(=O)c1nnn(-c2nonc2N)c1C(C)C)=C\c1ccco1` gave PME-1 inh 0, PP5 inh 0, PP1 counter 1, LYPLA1 counter -7, Fam108B inh 4 and LYPLA2 counter 3.
CCN1CCN(S(=O)(=O)c2ccc(C(C)(C)C)cc2)CC1 was read as PME-1 inh 0, PP5 inh 4, PP1 counter -1, LYPLA1 counter 1, Fam108B inh 2 and LYPLA2 counter 11.
For CCCNC(=O)C(Cc1ccc(Cl)cc1)NC(=O)c1ccc(-c2ccccc2)cc1 (stereo unspecified) the results were PME-1 inh -5, PP5 inh -3, PP1 counter -1, LYPLA1 counter 0 and LYPLA2 counter 5.
`CN(C)/C=C/c1onc(-c2c(Cl)cccc2Cl)c1C#N` gave PME-1 inh -6, PP5 inh 2, PP1 counter 35*, LYPLA1 counter 0, Fam108B inh 5, LYPLA2 counter 2, PP1 inh confirm 1 and PP5 inh counter 1.
Cc1[nH]c2ccccc2c1C(=O)CN1CCN(c2ccc(Cl)cc2)CC1 was read as PME-1 inh 3, PP5 inh 0, PP1 counter -1, LYPLA1 counter 0, Fam108B inh -5 and LYPLA2 counter 1.
Screening COc1ccc(Cl)cc1/C=C/c1ccc2cccc(O)c2n1 returned PME-1 inh 2, PP5 inh 2, PP1 counter 18*, LYPLA1 counter -6, Fam108B inh -3, LYPLA2 counter -4, PP1 inh confirm 16* and PP5 inh counter -3.
For O=C(Nc1ccc(Cl)cc1)Nc1ccc(Cl)c(Cl)c1 the results were PME-1 inh -39, PP5 inh 1, PP1 counter 4, LYPLA1 counter -22 and LYPLA2 counter -34.
`O=C(c1cccc(F)c1)N1CCCc2ccccc21` gave PME-1 inh -8, PP5 inh 1, PP1 counter -10, LYPLA1 counter 1, Fam108B inh 2 and LYPLA2 counter 6.
`CC(Oc1ccc(F)cc1)C(=O)Nc1nc(-c2ccccn2)cs1` (stereo unspecified) gave PME-1 inh -1, PP5 inh 0, PP1 counter 21*, LYPLA1 counter 2, Fam108B inh -1, LYPLA2 counter 7, PP1 inh confirm 32* and PP5 inh counter 0.
O=c1[nH]c(CSc2nnc(Nc3ccccc3)s2)nc2ccccc12 was read as PME-1 inh -2, PP5 inh -2, PP1 counter 28*, LYPLA1 counter -4, Fam108B inh -9, LYPLA2 counter -11, PP1 inh confirm 18* and PP5 inh counter -3.
Screening CCOc1ccc(CCNC(=O)c2ccc3ccccc3n2)cc1OCC returned PME-1 inh 0, PP5 inh 1, PP1 counter -2, LYPLA1 counter -3, Fam108B inh 2 and LYPLA2 counter -4.
CCCCNc1nc(Nc2ccc(C)c(Cl)c2)c2cnn(C)c2n1 was read as PME-1 inh 6, PP5 inh 5, PP1 counter 9, LYPLA1 counter -7, Fam108B inh 3 and LYPLA2 counter -2.
`COc1ccc(CNC(=O)CCCn2nc(C)c3c(C)n(-c4ccc(C)cc4)nc3c2=O)cc1` gave PME-1 inh -6, PP5 inh 1, PP1 counter -5, LYPLA1 counter -1, Fam108B inh -1 and LYPLA2 counter 2.
C/C=C(/C)C(=O)Nc1cccc(C2=NOC3(C2)C[C@H](C(N)=O)N(C(=O)c2ccccc2)C3)c1 (stereo partly specified) was read as PME-1 inh 7, PP5 inh 6, PP1 counter 42*, LYPLA1 counter 2, Fam108B inh 0, LYPLA2 counter 7, PP1 inh confirm 1 and PP5 inh counter -2.
Screening O=C(NNC(=S)Nc1ccc(Cl)c(Cl)c1)c1ccccn1 returned PME-1 inh 10, PP5 inh -1, PP1 counter 21*, LYPLA1 counter -1, Fam108B inh 1, LYPLA2 counter 3, PP1 inh confirm 24* and PP5 inh counter 1.
`O=C1CCCC(O)=C1N=Nc1ccc2c(c1)OCO2` gave PME-1 inh -5, PP5 inh 1, PP1 counter -1, LYPLA1 counter 2, Fam108B inh 1 and LYPLA2 counter -4.
Screening Cc1ccc(Cl)cc1NC(=O)Cn1c(C)csc1=O returned PME-1 inh 0, PP5 inh 1, PP1 counter 1, LYPLA1 counter -4 and LYPLA2 counter 0.

High-throughput results (PubChem)
